BaF3 tox = counter-screen for JAK2V617F inhibitors: parental Ba/F3 viability inhibitors; CellTiter-Glo ATP luminescence; inhibition, % at 5.6 µM; actives 1.1% (n = 220,000); AID 1486;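 active = inhibition above a per-campaign cutoff, the mean inhibition of all tested compounds plus 3 SD, cut at about 27% in these data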;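 also: 0% = DMSO wells and 100% = JAK Inhibitor I control wells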
GPR7 antag = blocks human GPR7 receptor signaling. actives 1.1% (n = 290,000). inhibition, % at 4.4 µM. GPR7-expressing cells, fluorescence antagonist assay; in the data active = inhibition above about 16%, passing the limit was not always enough;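 also: cells stimulated with the agonist NPW; 0% = agonist with vehicle and 100% = vehicle without agonist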
Target sequence (P48145 whole entry, looked up): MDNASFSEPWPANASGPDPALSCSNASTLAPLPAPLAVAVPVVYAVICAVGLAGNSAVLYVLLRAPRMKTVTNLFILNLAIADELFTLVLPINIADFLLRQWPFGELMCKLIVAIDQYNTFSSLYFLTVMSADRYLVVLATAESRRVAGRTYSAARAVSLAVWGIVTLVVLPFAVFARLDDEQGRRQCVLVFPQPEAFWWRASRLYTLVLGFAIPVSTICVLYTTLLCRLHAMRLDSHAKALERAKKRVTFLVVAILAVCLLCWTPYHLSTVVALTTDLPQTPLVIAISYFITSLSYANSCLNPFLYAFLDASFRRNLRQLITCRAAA
KLF5 inh = inhibitors of KLF5 expression; AID 1700; DLD-1 KLF5 promoter-luciferase reporter, luminescence; inhibition, % at 5 µM; actives 0.23% (n = 290,000);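 active = inhibition above a per-plate limit of that plate's mean compound inhibition plus 3 SD, cut at about 60% in these data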;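 also: 0% = DMSO wells and 100% = LY294002 at 200 µM; higher means less KLF5 promoter-driven luciferase light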
Ba/F3 V617F tox = reduce viability of Ba/F3 cells dependent on JAK2V617F | actives 1.1% (n = 220,000) | Ba/F3 EpoR-JAK2V617F viability, ATP luminescence | inhibition, % at 5.6 µM;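 active = inhibition above the campaign mean plus 3 SD over all tested compounds, cut at about 24% in these data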;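 also: cytokine-independent growth of Ba/F3 cells driven by EpoR plus mutant JAK2; 0% = DMSO-treated cells and 100% = JAK inhibitor I control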
FID counter = counter-screen for HCV NS3 helicase inhibitors: DNA intercalator displacement. DNA fluorescent intercalator displacement, fluorescence. actives 0.17% (n = 290,000). AID 1845. inhibition, % at 7.9 µM; in the data active = inhibition above about 37%;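 also: 0% = vehicle and 100% = reference compound; higher means more ethidium bromide displaced from hairpin DNA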
IEC-6 cytotox = counter-screen for KLF5 inhibitors: cytotoxicity in IEC-6 cells. inhibition, % at 5 µM. IEC-6 cytotoxicity, luminescence viability. actives 0.78% (n = 290,000); in the data active = inhibition above about 22%;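 also: 0% = plate median of test compound wells and 100% = cytotoxic reference compound wells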
An asterisk follows results filed as active; · = no result shown; + = active, no number. A selection: hits, their analogues and other compounds. The true share with any hit is near 2.6%.

SMILES | BaF3 tox | GPR7 antag | KLF5 inh | Ba/F3 V617F tox | FID counter | IEC-6 cytotox
CC1Oc2cc3c(-c4c(O)cc(O)c5c(O)c6c(cc45)OC(C)C(C)C6=O)c(O)cc(O)c3c(O)c2C(=O)C1C (stereo not drawn) | 35* | -14 | 30 | 96* | 9 | -9
Cc1[nH]c2ccccc2c1C(=O)CN1CC=C(c2ccccc2)CC1 | 4 | 17 | -12 | 0 | 1 | -4
C=CCn1c(O)c(C=NCCN2CCOCC2)c(=O)[nH]c1=S | -3 | 7 | -14 | 3 | -3 | 4
COC(=O)c1cn(C(=O)c2cccc3ccccc23)c2ccccc12 | -2 | -7 | -10 | -1 | -4 | 2
COc1ccc(CCNCc2ccc(C)s2)cc1OC | 8 | -11 | -9 | 4 | 3 | 4
COc1ccc(OC)c(N2C(=O)CC(=O)NC2=O)c1 | · | 3 | 0 | · | -13 | -2
CCc1ccc(CN2CCN(C(=O)Cc3ccccc3)CC2)cc1 | 5 | 2 | 1 | 4 | -10 | 4
CC(C)[C@]12O[C@H]1[C@@H]1O[C@]13[C@]1(O[C@H]1C[C@H]1C4=C(CC[C@@]13C)C(=O)OC4)[C@@H]2O | 105* | -16 | 104* | 99* | 1 | 97*
CCCCCCn1c(O)c(C=NC2CCCCC2N)c(=O)[nH]c1=O (stereo not drawn) | 93* | -5 | -35 | 3 | -7 | 3
CN1/C(=C\C=Nc2ccccc2)C(C)(C)c2ccccc21 | 57* | -10 | -7 | 31* | -4 | -5
CN1CCN(c2ccc([N+](=O)[O-])c3no[n+]([O-])c23)CC1 | 107* | 10 | 10 | 99* | -10 | 90*
CC1CCC(C(C)C)C(OC(=O)Cn2c(COc3ccccc3)[n+](C)c3ccccc32)C1 (stereo not drawn) | 101* | 58* | -2 | 99* | 26 | -7
CNCC(O)c1cccc(OC(=O)c2ccccc2C)c1 (stereo not drawn) | 1 | 24* | -36 | -2 | 31 | -4
CCCNC1=C(C)C(=O)C2=C(C1=O)C(COC(N)=O)[C@]1(OC)C3NC3CN21 (stereo partly drawn) | 62* | -6 | -13 | 82* | -6 | 8
CN1CCN(c2cccc3c2C(=O)c2ccccc2C3=O)CC1 | 6 | -10 | -43 | 3 | 60* | 7
C[N+]1=C(/C=C/Nc2ccccc2)C(C)(C)c2ccccc21 | 61* | 0 | -7 | 59* | -5 | 5
NC(N)=N/N=C/c1ccc(N2CCOCC2)cc1 | 72* | -4 | 4 | 58* | 9 | 4
CC(C)N1CCN(Cc2cccc([N+](=O)[O-])c2)CC1 | 7 | 5 | -14 | 0 | 0 | -4
CC(=O)C1(c2ccccc2)CCNCC1 | 5 | 14* | -17 | 0 | 4 | -4
O=C1CC(c2ccccc2)CC(O)=C1C=NCCN1CCN(C(=O)Cc2ccccc2)CC1 (stereo not drawn) | 28* | -2 | -20 | 3 | -43 | 5
Clc1ccc(-c2nc3ccc(Cl)cn3c2CN2CCOCC2)cc1 | -1 | -1 | -28 | -3 | -15 | -5
Oc1ccc2ccccc2c1CN1CC=C(c2ccccc2)CC1 | 6 | 0 | 5 | -2 | 0 | -1
COc1ccc(CC(=O)N(CCN(C)C)CC2CCCN(Cc3ccccc3F)C2)cc1 (stereo not drawn) | · | -3 | -7 | · | 27 | -4
CN1CCN(c2ccccc2N)CC1 | 0 | -14 | -14 | -3 | 2 | 5
CN1CCN(c2ccc([N+](=O)[O-])c(N/N=C3\CN4CCC3CC4)c2)CC1 | 1 | 0 | -23 | 0 | 42* | -3
SMILES | BaF3 tox | GPR7 antag | KLF5 inh | Ba/F3 V617F tox | FID counter | IEC-6 cytotox
Cc1ccc(OCC(=O)N2CCN(C3CCC(c4ccccc4)CC3)CC2)cc1 (stereo not drawn) | 5 | -8 | -1 | -4 | 1 | -10
COc1cc(CN2CCN(c3cc(C)ccc3C)CC2)ccc1O | 50* | 0 | -5 | 35* | 7 | 10
CCN1CC=C(c2c[nH]c3ccccc23)CC1 | 73* | -2 | 9 | 87* | 8 | -6
CCOC(=O)c1c(N)n(Cc2ccc(OC)cc2)c2nc3ccccc3nc12 | 3 | 8 | -3 | 1 | -17 | 8
CCCCCSc1cc(OC)c(CCN)cc1OC | 10 | 15 | 35 | 8 | 39* | 12
COP(=O)(OC)C(NC(=O)C(C)(C)C)=C(Cl)Cl | -1 | -5 | -7 | -4 | -1 | 0
Clc1ccc(CSC(Cn2ccnc2)c2ccc(Cl)cc2Cl)cc1 (stereo not drawn) | 3 | 16 | 0 | -2 | 1 | -10
Cc1ccc(C2CC(=O)C(C=NCCN3CCN(C(=O)Cc4ccccc4)CC3)=C(O)C2)cc1 (stereo not drawn) | 1 | 3 | 11 | 1 | -39 | -5
CCCCn1c(O)c(C=NC2CCCCC2N)c(=O)[nH]c1=O (stereo not drawn) | 6 | -10 | -9 | -1 | -2 | -5
O=C(/C=C/c1c[nH]c2ccccc12)c1c(O)n(CCc2ccccc2)c(=O)[nH]c1=O | 34* | -17 | 16 | -1 | -1 | 1
COc1ccc(-c2nc3ccccc3c(=O)n2-c2ccc(OC)cc2)cc1 | 2 | -2 | -8 | -1 | -33 | 1
COc1ccc(Oc2cc(NC(=O)c3nn(C)cc3[N+](=O)[O-])cc([N+](=O)[O-])c2)cc1 | 42* | -5 | -26 | 63* | 17 | 15
O=C(C1CC(c2ccc(Cl)c(Cl)c2)=NO1)N1CCC2(CC1)OCCO2 (stereo not drawn) | 2 | -6 | -61 | 1 | -14 | 2
COc1ccc(/C=C/C2=CCN(C)CC2)cc1 | 1 | -4 | -10 | -4 | 4 | -2
OC(CCNCCc1c[nH]c2ccccc12)C(F)(F)F (stereo not drawn) | 2 | -5 | 6 | 0 | 1 | 4
Oc1cccc2cccnc12 | · | 0 | 30 | · | -2 | 37*
CN1C[C@@H]2C[C@@H](c3cccn3-c3ccccn3)N3CCC[C@@]23C1=O | 11 | -3 | -4 | 5 | 0 | -1
CN(C)c1ccc(/C=C/[N+](=O)[O-])cc1 | 7 | 19* | -7 | 1 | 2 | -9
Clc1cccc(CN2CCCCC2c2cccnc2)c1 (stereo not drawn) | 1 | -9 | -5 | -3 | -4 | -4
COc1ccc(Cc2nccc3cc(OC)c(OC)cc23)cc1OC | 27* | -14 | -1 | 11 | -2 | 15
CCOC(=O)c1ccc2c(c1)n(Cc1ccccc1)c(C)[n+]2CC | 27* | -10 | -20 | 18 | 3 | -5
C#C[C@@]1(O)CCC2C3CCC4=C/C(=N/OCC(=O)NC(C(=O)O)C(C)O)CC[C@]4(C)C3CC[C@@]21C (stereo partly drawn) | · | 9 | -12 | · | -23 | -3
O=C(NC(=O)c1c(F)cccc1F)Nc1cc(Cl)c(F)c(Cl)c1F | 0 | + | -9 | -5 | -1 | -8
CC[n+]1c(SC)ccc2cc(OC)ccc21 | 84* | -7 | -18 | 85* | 2 | -6
CC[N+]12CCC(CC1)C(=C(c1ccccc1)c1ccccc1)C2 | 29* | -15 | 15 | 9 | 16 | -1
O=P(O)(O)C#Cc1ccccc1 | 5 | -5 | -7 | -1 | -1 | -1
